# Assay results from PubChem BioAssay AID1376 (SRMLSC, 2008).
# Among all 220,000 compounds or so, about 530 (0.24%) were called active. This excerpt belongs to a sample that is enriched for actives. Potency and affinity values are given separately. A number with no mark means an inactive call. Cut-off read from the data, not from the text of the source: active = inhibition above about 13%; inconclusive = no clear call, values can overlap the other calls; inactive = below that.
# Molecular target: Bifunctional protein GlmU (Mycobacterium tuberculosis (strain ATCC 25618 / H37Rv)) (UniProt P9WMN3)
# Test: inhibition of mycobacterial GlmU enzyme – biochemical, glucosamine-1-phosphate acetyltransferase (AID 1376);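 note: 0% = complete reaction with vehicle and 100% = reaction without substrate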
# Conditions: M. tuberculosis GlmU acetyltransferase enzyme assay; active compounds read high;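 tested at 30 µM in the primary screen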
# Sequence of Bifunctional protein GlmU (Mycobacterium tuberculosis (strain ATCC 25618 / H37Rv)) (P9WMN3 whole entry, looked up): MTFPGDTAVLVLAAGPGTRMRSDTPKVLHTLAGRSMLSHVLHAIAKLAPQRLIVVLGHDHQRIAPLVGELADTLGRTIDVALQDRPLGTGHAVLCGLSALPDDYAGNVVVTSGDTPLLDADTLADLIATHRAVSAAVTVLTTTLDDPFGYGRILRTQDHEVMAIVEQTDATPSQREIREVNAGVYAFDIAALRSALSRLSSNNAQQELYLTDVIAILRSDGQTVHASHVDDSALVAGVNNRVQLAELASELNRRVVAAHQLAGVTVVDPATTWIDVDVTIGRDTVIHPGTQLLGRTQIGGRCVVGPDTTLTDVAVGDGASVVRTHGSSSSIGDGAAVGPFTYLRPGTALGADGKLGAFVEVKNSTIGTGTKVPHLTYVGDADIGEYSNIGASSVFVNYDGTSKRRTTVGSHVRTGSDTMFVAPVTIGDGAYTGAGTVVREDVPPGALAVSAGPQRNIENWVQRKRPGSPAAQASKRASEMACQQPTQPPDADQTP
row,SMILES,inhibition
1,O=C(c1cccc(F)c1)N1CCN(Cc2c[nH]c3ccccc23)CC1,15% (active)
2,Cc1cc(/C=N/NC(=O)c2cccc(F)c2)c(C)n1-c1ccccc1,0.73%
3,Cc1cnc(C)c(N2CCC(C(=O)NC(C)c3cccs3)CC2)n1 (stereo not given),13.1% (active)
4,CCOC(=O)c1sc(Nc2ccccc2Cl)nc1C,1.72%
5,N=C1S/C(=C\c2ccco2)C(=O)N1c1ccc2c(c1)OCO2,5.07%
6,CCCCC(=O)Nc1nc(C)c(C(C)=O)s1,-1.28%
7,C=C(C)CNC(=S)N/N=C/c1ccc([N+](=O)[O-])cc1,3.43%
8,CC(C)Oc1ccc(C2NC(=O)NC2=O)cc1 (stereo not given),14.6% (active)
9,Cc1c(Cl)cc(-n2cnnn2)cc1[N+](=O)[O-],0.95%
10,COc1ccc(N2C(=O)C(Cl)=C(Nc3ccccc3OC)C2=O)cc1,3.86%
11,N#C/C(=C\c1ccc([N+](=O)[O-])o1)c1nc2ccccc2[nH]1,-6.95%
12,Nc1ccc(Nc2ccccc2)c(Cl)c1,3.28%
13,CC1=C(C#N)C(=O)NC(=O)/C1=C/c1ccc(-c2ccc(S(N)(=O)=O)cc2)o1,14.3% (active)
14,Cc1nc2c(=O)n(-c3ccc(F)c(Cl)c3)nc(C)c2s1,-1.25%
15,Cc1ccc(Nc2c(-c3ccc(N4CCOCC4)cc3)nc3cnccn23)cc1,-2.79%
16,CCN1C(=O)/C(=C\c2ccc([N+](=O)[O-])s2)C(=O)NC1=S,92.2% (active)
17,CCOC(=O)C1CCN(C(=O)Nc2ccc3nc(-c4ccco4)c(-c4ccco4)nc3c2)CC1,11.1%
18,CS(=O)(=O)N(CC(=O)Nc1c(F)cccc1F)c1cccc([N+](=O)[O-])c1,1.32%
19,CNS(=O)(=O)c1cccc(C(=O)OCC(=O)Nc2ccc(N3CCCCC3)cc2)c1,-3.94%
20,CCCCn1c(SCC(=O)N2CCCCC2C)nc2cc(S(N)(=O)=O)ccc21 (stereo not given),-1.4%

row,SMILES,inhibition
1,COc1ccc(Sc2ccc(/C=C3\C(=O)NN(c4ccccc4)C3=O)o2)cc1,7.34%
2,O=C(O)C(Cc1ccccc1)N1C(=O)/C(=C/C=C/c2ccco2)SC1=S (stereo not given),26.9% (active)
3,O=C(O)c1cccc(-n2cccc2/C=C2/NC(=O)N(c3ccc(Cl)cc3)C2=O)c1,68.6% (active)
4,O=C(NC12CC3CC(CC(C3)C1)C2)c1cccnc1,2.68%
5,O=C1/C(=C\c2ccc(-c3ccccc3Cl)o2)SC(=S)N1CC1CCCO1 (stereo not given),7.34%
6,Cc1ccc(-c2c(C)n([O-])c3c([n+]2=O)CCC3)o1,1.5%
7,Cc1cc(C(F)F)n2ncc(C(=O)NCc3ccccc3)c2n1,1.36%
8,CC(=O)n1cc(/C=N/NC(N)=S)c2ccccc21,-6.26%
9,O=C(Nc1cccnc1)c1cc2c(ccc3ccccc32)o1,7.23%
10,Cc1cccc(NC(=O)CCc2ccc(S(=O)(=O)NC3CCCCC3)cc2)c1,4.56%
11,O=C(NC1CC1)C1Nc2ccc(OC(F)(F)F)cc2C2C=CCC12 (stereo not given),-0.17%
12,CCCC(=O)Nc1c(C)nn(C(=O)CCC)c1C,9.51%
13,CNC(=S)N1CCN(C(=O)c2ccco2)CC1,2.06%
14,C/C(=N\NC(=O)c1nn(C)c(C)c1Br)c1cccc(NC(=O)c2ccc(F)cc2)c1,-3.49%
15,O=[N+]([O-])c1ccc2[nH]nc(-c3ccccc3)c2c1,4.82%
16,Cn1c(SCC(=O)N2CCOCC2)nnc1-c1ccc2ncccc2c1,13.7% (active)
17,CCN(CC)S(=O)(=O)c1ccc(NC(=O)COC(=O)c2ccc(-n3nc(C)cc3C)cc2)cc1,2.95%
18,CC(C)C1Oc2cc3oc(=O)ccc3cc2C1=O (stereo not given),0.4%
19,COc1ccc(C)cc1NC(=O)NC(C)c1ccncc1 (stereo not given),-4.98%
20,Cc1ccc(N=CC2=C(O)CC(C)(C)CC2=O)nc1,0.57%

row,SMILES,inhibition
1,Cc1ccc(C(=O)COC(=O)CNS(=O)(=O)c2ccccc2)cc1[N+](=O)[O-],-0.84%
2,COC(=O)c1[nH]nc(C(=O)OC(C)(C)C)c1-c1ccccc1,13.6% (active)
3,CSCC[C@H](NC(=O)OC(C)(C)C)C(=O)N/N=C/c1ccc2nccnc2c1,-6.4%
4,CCc1ccc(NC(=O)CSCCN2C(=O)c3ccccc3C2=O)cc1,-2.41%
5,Cc1ccc(N2NC(=O)/C(=C/c3ccc(-c4ccc(Cl)c(C(=O)O)c4)o3)C2=O)cc1,7.4%
6,O=C1[C@H]2[C@H](C=CC[C@H]2C(=O)N2CCN(c3ccccc3)CC2)CCN1Cc1ccc(Cl)c(Cl)c1,0.58%
7,COc1ccc2nc3sc(C(=O)NCCCN4CCc5ccccc5C4)cc3cc2c1,5.05%
8,Cn1nnc(CC[N+](C)(C)C)n1,-0.54%
9,CCNC(=O)CCS(=O)(=O)c1ccc2ccccc2c1,5.84%
10,COc1ccc(C2CC(c3ccc(F)cc3)Nc3nc(N)nn32)cc1 (stereo not given),20% (active)
11,CCOc1ccccc1-c1c2cc(O)c(=O)cc-2oc2cc(O)c(O)cc12,-3.1%
12,CCOC(=O)C1C(=O)NC(SCC(=O)OC)=C(C#N)C1c1ccccc1OCC (stereo not given),-2.95%
13,COc1cc(C(=O)Oc2ccc3c(c2)OCC3=O)cc(OC)c1OC,1.2%
14,Cc1cc(C)n2nc(C(=O)NCCc3ccccc3)nc2n1,14.6% (active)
15,C=CCOc1c(CNc2ccc(C(=O)O)cc2)cccc1OCC,-3.36%
16,Cc1cccc(-n2ncc3c(N(CCO)CCO)ncnc32)c1,2.36%
17,COc1cc(NS(=O)(=O)c2ccc(Nc3nc(-c4ccccn4)cs3)cc2)nc(OC)n1,-0.88%
18,O=C(Nc1ccccc1)c1ccc2nc(-c3ccco3)c(-c3ccco3)nc2c1,2.41%
19,Cc1ccc(NC(=O)N2CCC(NC(=O)C(C)(C)C)CC2)cc1,2.86%
20,Cc1ccc(NC(=O)CN2C(=O)N/C(=C/c3cc(C)n(-c4ccc(C(=O)O)cc4)c3C)C2=O)cc1,8.1%
